TRHR enhancer-1 – TRH receptor (human) allosteric enhancement | AID 493056 | 360,000 tested, 0.66% active | P34981 | TRHR cells, fluo-8 calcium fluorescence, EC20 TRH enhancement | enhancement, % at 2 µM; in the data active = enhancement above about 30%
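Enhancer read-out: after compound pinning and an initial kinetic agonist-mode read, an EC20 of TRH (10 nM final) was injected and fluo-8 calcium signal (Ex 480/Em 530) followed at 1 s/cycle for 100 cycles in TRHR-expressing cells.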
D1 potentiator – human D1 dopamine receptor positive modulation; 360,000 tested, 0.036% active; potentiation, % at 10 µM; AID 504651; HEK293 TREx D1 cells, calcium flux, dopamine EC20 potentiation; P21728; in the data active = potentiation above about 30%
Target sequence (P21728 whole entry, looked up): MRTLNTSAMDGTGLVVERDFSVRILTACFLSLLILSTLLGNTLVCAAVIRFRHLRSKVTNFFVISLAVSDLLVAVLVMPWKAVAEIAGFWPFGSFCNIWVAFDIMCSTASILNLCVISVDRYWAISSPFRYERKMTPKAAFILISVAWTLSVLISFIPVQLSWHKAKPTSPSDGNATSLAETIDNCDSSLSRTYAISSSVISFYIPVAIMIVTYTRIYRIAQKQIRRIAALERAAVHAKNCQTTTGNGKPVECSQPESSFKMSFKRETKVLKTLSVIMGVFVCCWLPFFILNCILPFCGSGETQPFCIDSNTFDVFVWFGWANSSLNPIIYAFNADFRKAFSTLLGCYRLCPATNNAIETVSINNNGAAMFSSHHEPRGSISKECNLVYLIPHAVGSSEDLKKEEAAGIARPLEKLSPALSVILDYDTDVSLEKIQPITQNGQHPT
D1 agonist – agonists of human D1 dopamine receptor; P21728; HEK293 T-REx D1 cells, calcium flux, agonist mode; activation, % at 2 µM; 360,000 tested, 1% active
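Inducible HEK293 T-REx D1 cells, force-coupled to calcium signalling, were plated at 4000 cells/well with tetracycline and held overnight at 30 C. After no-wash calcium dye loading, compound-evoked calcium rise over 180 s flagged agonists.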
TRHR agonist-1 – activates the human TRH receptor; 360,000 tested, 0.18% active; TRHR cells, calcium flux fluo-8, FDSS agonist mode; activation, % at 2 µM
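TRHR-expressing cells, plated overnight in medium with 10% serum, were loaded with fluo-8 calcium dye at room temperature. After a 10 s baseline, library compound was pin-added and calcium release was recorded kinetically (ex 480/em 530) as agonist response.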
D1 antag – human D1 dopamine receptor antagonism | HEK293 TREx D1 cells, calcium flux, dopamine EC80; hits give low values | activity change, negative = inhibition, % at 10 µM | P21728 | 360,000 tested, 3.2% active; in the data active = activity change below about -30%
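Using tetracycline-induced force-coupled D1 Hek293 cells and a calcium dye, signals were followed for 180 s after compound, then for 180 s after EC80 dopamine, to detect inhibitors.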
TRHR enhancer-2 – human TRH receptor allosteric enhancement confirmation. shares compounds with TRHR enhancer-1. TRH receptor cell assay, enhancer confirmation qHTS. activity change, negative = inhibition, % at 46.1 µM. 970 tested, under 10 active. AID 493076; active = well fitted curve in the direction sought with a large enough effect; inconclusive = small, poorly fitted or top-dose-only effect, or another doubt; inactive = no such curve, though single readings can be large; an effect the other way counts as inactive or inconclusive;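 note: compound effect scored on response to added TRH at EC20 of 10 nM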
TRHR agonist-2 – human TRH receptor agonism confirmation. shares compounds with TRHR enhancer-1. TRHR-expressing cells, agonist activation read-out. Potency, µM (doses to about 46.1 µM), usual class: activators. 970 tested, 8% active. AID 493078; active = well fitted curve in the direction sought with a large enough effect; inconclusive = small, poorly fitted or top-dose-only effect, or another doubt; inactive = no such curve, though single readings can be large; an effect the other way counts as inactive or inconclusive; note: nearly all actives have a fitted effect of over 75% in size
Large screens that a line does not name were inactive (follow-up assays come after a bar, where shown). Sampled rows, rich in hits. Any-hit rate of the full collection: about 4.6%. Cut-off read from the data, not from the text of the source, unless noted: active = activation above about 30%; inactive = the rest.

Cc1cccc(-c2cc(C(=O)Nc3cccnc3)c3ccccc3n2)c1	none
COc1ccc2nc3ccccc3nc2c1	TRHR enhancer-1 48.9 | TRHR enhancer-2 inactive | TRHR agonist-2 inactive
COc1ccc(CNC(=O)Cn2ccc3cc(S(=O)(=O)N4CCCC4)ccc32)c(OC)c1	none
Cc1cc(-n2c(SCc3ccccc3F)nc3n[nH]c(C)c3c2=N)ccc1Cl	TRHR enhancer-1 54.0 | TRHR enhancer-2 inactive | TRHR agonist-2 inactive
Cc1nn2c(C(F)(F)F)cc(-c3ccc(OC(C)C)cc3)nc2c1C#N	none
CC(=O)Nc1ccc(OCC(=O)N(CC(C)C)C2CCS(=O)(=O)C2)cc1 (configuration not stated)	none
O=C(Nc1cccc(C(F)(F)F)c1)N1CCC(CN2CCCCCC2)CC1	none
CC(C)c1ccc(NC(=O)c2cc3c(s2)-c2ccccc2SC3)cc1	none
Cc1ccc(NCC(=O)Nc2ccc(Br)cc2)cc1C	TRHR enhancer-1 70.3, D1 antag -48.1 | TRHR enhancer-2 inactive | TRHR agonist-2 inactive
Cc1ccc(Cl)cc1N1CCN(C(=O)c2ccc3c(c2)CCN3S(=O)(=O)c2ccccc2)CC1	none
Cc1ccc(CNC(=O)C2CCCN2S(=O)(=O)c2ccc(F)cc2)cc1 (configuration not stated)	TRHR enhancer-1 47.3 | TRHR enhancer-2 inactive | TRHR agonist-2 inactive
Cc1ccc(S(=O)(=O)NCc2ccc(C(=O)NC3CCCCC3)cc2)cc1	TRHR enhancer-1 77.0 | TRHR enhancer-2 inactive | TRHR agonist-2 inactive
CCn1c(C(=O)N2CCC(C(=O)N3CCN(c4ccc(OC)cc4)CC3)CC2)cc2sccc21	none
Cc1cc(Cl)ccc1NS(=O)(=O)c1ccc2c(c1)CC(C)N2C(=O)C1CCC1 (configuration not stated)	none
COc1cccc(/C=C/c2nc(C#N)c(N3CCC(C(N)=O)CC3)o2)c1	none
NS(=O)(=O)c1ccc(CCNC(=O)C2CCC(Cn3c(=S)[nH]c4ccccc4c3=O)CC2)cc1 (configuration not stated)	TRHR enhancer-1 41.0 | TRHR enhancer-2 inactive | TRHR agonist-2 inactive
S=C(Nc1ccc(Cl)cc1)N1CCN(C2CCCCC2)CC1	TRHR enhancer-1 53.1 | TRHR enhancer-2 inactive | TRHR agonist-2 inactive
Cc1cc2c(s1)c1cnn(Cc3cc(F)ccc3C)c(=O)c1n2C	none
CN(C[C@H](Cc1ccccc1)N(CCN(CCc1ccccc1)N=O)N=O)N=O	TRHR enhancer-1 42.8 | TRHR enhancer-2 inactive | TRHR agonist-2 inactive
O=C(Cc1cccs1)N=Nc1c(O)[nH]c2ccccc12	TRHR enhancer-1 43.1 | TRHR enhancer-2 inactive | TRHR agonist-2 inactive
COc1ccc(CCNC(=O)C(=O)NCC(c2cccs2)S(=O)(=O)c2ccccc2)cc1 (configuration not stated)	none (no result: D1 antag)
CCOc1ccc(/C=C/c2nc(C#N)c(N3CCCCC3)o2)cc1	none
CC(C)c1ccccc1N=C1SCCN1C1CCS(=O)(=O)C1 (configuration not stated)	TRHR enhancer-1 69.9 | TRHR enhancer-2 inactive | TRHR agonist-2 inconclusive
CCOC(=O)c1c(Nc2ccc(OCC)cc2)nnc(-c2ccccc2)c1-c1ccccc1	none
CCCCc1nnc(SCc2cc(=O)c3cc(F)ccc3[nH]2)n1C	none
COc1ccc(Cl)cc1C(=O)Nc1ccc(CN2CCCCC2)cc1	TRHR enhancer-1 64.3 | TRHR enhancer-2 inactive | TRHR agonist-2 inactive
O=C(CN1C(=O)C2CCCCN2c2ccc(C(=O)N3CCCC3)cc21)NCc1ccccc1F (configuration not stated)	none
CC(=O)N1CCCc2cc(S(=O)(=O)NCc3ccccc3Cl)ccc21	none
Cn1nnnc1SCC(=O)NNC(=O)c1ccc(F)cc1	TRHR enhancer-1 44.5 | TRHR enhancer-2 inactive | TRHR agonist-2 inactive
Cc1ccc(C)c(C2=CSC3=NCCN23)c1	TRHR enhancer-1 67.6 | TRHR enhancer-2 inactive | TRHR agonist-2 inactive
Cc1ccc(C2C(C(=O)c3ccco3)=C(O)C(=O)N2c2nnc(C)s2)cc1 (configuration not stated)	none
COc1ccc(C(=O)NC2CC2)cc1OC1CCN(C(C)CSC)CC1 (configuration not stated)	none | TRHR enhancer-2 inactive | TRHR agonist-2 inactive
Cc1ccc(C)c(N2CCN(C(=O)C3CCN(S(=O)(=O)c4ccc5[nH]c(=O)oc5c4)CC3)CC2)c1	none
COc1ccc(CNC(=O)c2cc(C3CC3)nc3c2cnn3C(C)C)cc1	TRHR enhancer-1 42.8 | TRHR enhancer-2 inactive | TRHR agonist-2 inconclusive
O=C1CN(C(=O)c2ccc(S(=O)(=O)N3CCCC3)cc2)C(c2ccccc2)c2cc(Br)ccc2N1 (configuration not stated)	none
COc1ccc(C(=O)/C=C/c2cn(CC(O)CN3CCN(C)CC3)c3ccccc23)cc1OC (configuration not stated)	none
CC1CCCN(S(=O)(=O)c2ccc(NC(=O)CCN3C(=O)c4ccccc4C3=O)cc2)C1 (configuration not stated)	TRHR agonist-1 37.5 | TRHR enhancer-2 inactive | TRHR agonist-2 inactive
O=C(C1CCCCN1S(=O)(=O)c1ccccc1)N1CCCCC1 (configuration not stated)	none
CCn1cc(C(=O)O)c(=O)c2cc(F)c(N3CCN(C)CC3)cc21	none
COc1ccc(S(=O)(=O)N2CCCCC2)cc1NC(=S)Nc1ccccc1	TRHR enhancer-1 56 | TRHR enhancer-2 inactive | TRHR agonist-2 inactive
O=C(COC(=O)c1cccnc1Cl)Nc1cccc(S(=O)(=O)N2CCCCC2)c1	TRHR enhancer-1 54.5 | TRHR enhancer-2 inactive | TRHR agonist-2 inactive
COc1cc(Cl)c(C)cc1N1C(=O)CN(Cc2ccccc2)C1=S	TRHR agonist-1 90.6 | TRHR enhancer-2 inactive | TRHR agonist-2 inactive
CCN(CCCNC(=O)c1nn(-c2ccc(C)cc2)c(=O)c2c1c1ccccc1n2C)c1ccccc1	none
COc1cccc(CN(C)C(=O)c2ccc(S(=O)(=O)Nc3ccccc3F)cc2)c1OC	TRHR enhancer-1 47.6 | TRHR enhancer-2 inactive | TRHR agonist-2 inactive
COc1cc(/C=N/N(C)C)ccc1OC(=O)c1ccco1	TRHR enhancer-1 41.4 | TRHR enhancer-2 inactive | TRHR agonist-2 inactive
CCOC(=O)c1cccc(NC(=O)CSc2cc(=O)n(C)c3ccccc23)c1	none
Nc1c(S(=O)(=O)c2ccccc2)c2nc3ccccc3nc2n1Cc1ccco1	none | TRHR enhancer-2 inactive | TRHR agonist-2 inconclusive
CCOc1ccc(NC(=S)NC(=O)c2c(Cl)c(C)nn2C)c([N+](=O)[O-])c1	none
CC1=C(C(=O)OCC(C)C)C(c2cc3c(cc2Br)OCO3)NC(=O)N1C (configuration not stated)	TRHR enhancer-1 52.7 | TRHR enhancer-2 inactive | TRHR agonist-2 inconclusive
Cc1ccc(C)c(N2CCN(C(=O)c3ccc(-c4nc(COc5ccccc5)c(C)o4)cc3)CC2)c1	none

From PubChem BioAssay
